# Assay results: PubChem BioAssay (NCI)
# Compounds without any hit were thinned out: in the full panel of roughly 83,000, 20% have a hit.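 Plates (96-well) were seeded with cells, treated with compound at one concentration, and incubated for 48 hours before percent growth was determined.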 Values without a mark were called inactive. Activity calls are given as the source filed them. How the source made its calls: active means growth percent below 10; inactive means the rest.
# Experiments:
# Assay in all cases: NCI-60 one-dose screen, 48 h (100 = growth as untreated, 0 = no growth, -100 = all killed)
# T-47D breast = conditions: 10 µM
# BT-549 breast = conditions: 10 µM unless noted
# MDA-MB-435 melanoma = conditions: 10 µM unless noted
# SW-620 colon = conditions: 10 µM unless noted
# MCF7 breast = conditions: 10 µM unless noted
# HCT-116 colon = conditions: 10 µM unless noted
# HCC-2998 colon = conditions: 10 µM unless noted
# KM12 colon = conditions: 10 µM unless noted
Compound,growth (T-47D breast),growth (BT-549 breast),growth (MDA-MB-435 melanoma),growth (SW-620 colon),growth (MCF7 breast),growth (HCT-116 colon),growth (HCC-2998 colon),growth (KM12 colon)
CC[Si](CC)(CC)OC1[C@@H](O[Si](CC)(CC)CC)[C@@H](CNC(=O)NC)O[C@H]1n1cnc2c(NC(=O)Nc3ccccc3)ncnc21 (some centres undefined),89.8%,104%,65.5%,71.6%,61.6%,51.9%,96.5%,60.8%
Cc1nc(-c2ccccc2)cc2c(O)c(C(=O)N/N=C/Cc3ccccc3)[nH]c(=O)c12,104%,105%,118%,107%,98.5%,101%,95.4%,115%
Cc1nc2cc(Nc3nc(Nc4ccc(F)cc4)nc(N4CCN(C)CC4)n3)ccc2n1Cc1ccccc1,-10.7% (active),-49.9% (active),0.19% (active),15.6%,17.9%,-16.3% (active),-14.8% (active),17%
CCCN(CCC)c1ccc(/C=C/c2ccc3cc(OCC)ccc3n2)cc1,59.1%,119%,95%,89.6%,84.9%,70.4%,94.4%,128%
Cc1ccc2c(N/N=C\c3ccco3)cc(C)nc2n1,37.4%,87.7%,36.6%,39.5%,71.8%,21.5%,65.4%,74.8%
Clc1ccccc1Nc1ccc2nnc(-c3ccncc3)n2n1,100%,101%,98%,114%,95.9%,101%,118%,101%
O=C1NC(=S)S/C1=C\c1cccc([N+](=O)[O-])c1,90.2%,81.2%,93.7%,115%,87.8%,93.2%,87.4%,103%
CN1CCn2c(c(Sc3ccc(C(=O)NO)cc3)c3ccccc32)C1=O,14.6%,2.47% (active),-74.6% (active),-14.4% (active),27.1%,-39.3% (active),-37.8% (active),-51.4% (active)
Cc1ccc(S(=O)(=O)N2C/C(=C\c3cc(F)cc(F)c3)C(=O)/C(=C/c3cc(F)cc(F)c3)C2)cc1,-0.238% (active),-16.9% (active),-76.6% (active),-47% (active),-75.4% (active),-93.9% (active),-82.6% (active),-30.6% (active)
O=C(NCc1ccc(F)cc1)C1CN(c2ccc(Cl)cc2)N(c2ccc(Cl)cc2)C1=O (centres undefined),49.9%,61.2%,-21.8% (active),36.7%,29.6%,48.8%,84.6%,33.2%
COc1cccc(-c2ccc3c(c2)C2CCN(Cc4ccccc4)C3C2)c1 (centres undefined),76.3%,64.2%,9.08% (active),53.6%,60.1%,58.4%,83.5%,56.7%
CN1CCc2c(Sc3ccc(C(=O)NO)cc3)c3ccccc3n2C1,39.7%,76.9%,23.7%,19.6%,32.5%,3.85% (active),66.5%,53.9%
N#Cc1c(O)c2c(c(O)c1C#N)C(=O)c1ccccc1C2=O,23.2%,69.1%,-91.2% (active),8.21% (active),46.2%,1.88% (active),34.5%,73.4%
O=c1[nH]c(-c2ccncc2)nc2sc3c(c12)CCCCCC3,24.6%,98.9%,77.7%,72.2%,77.4%,46.6%,101%,84.4%
COc1ccc(OC)c2ncccc12,100%,97.4%,105%,99%,84.8%,100%,103%,99.6%
O=C(NCc1cccnc1)c1ccc([N+](=O)[O-])o1,57%,4.28% (active),-19.9% (active),-65.3% (active),13.9%,-4.08% (active),-97.6% (active),0.0106% (active)
COc1cc(/C=C2\C(=O)Nc3ccccc32)cc(OC)c1O,49.6%,74.8%,-25.3% (active),31.5%,30.8%,46.4%,78.8%,32.2%
CCN(c1ccc(C(=O)N2CCN(c3ccccc3)CC2)cc1)S(C)(=O)=O,93.2%,108%,106%,108%,95.9%,101%,102%,101%
O=C(Nc1nc2ccccc2[nH]1)C(=O)Nc1nc2ccccc2[nH]1,95.4%,108%,101%,102%,83.9%,103%,107%,101%
CN1CCN(c2ccc3nc(-c4ccc5nc(-c6ccc(C(F)(F)F)cc6)[nH]c5c4)[nH]c3c2)CC1,57.9%,84.6%,49.8%,1.32% (active),4.4% (active),21.1%,87.2%,49.7%
Nc1c(Br)cc(Br)cc1-c1n[nH]c(=O)[nH]c1=O,103%,101%,99.2%,96.9%,99.8%,107%,111%,99.8%
Cc1cc(O)cc2c1[C@H]1CC[C@]3(C)[C@@H](O)CC[C@H]3[C@@H]1C=C2,96.5%,100%,7.81% (active),72%,109%,86.6%,48.4%,102%
CCCCCCCCCCCC(=O)[O][Sn]([CH2]CCC)([CH2]CCC)[CH2]CCC,-89.9% (active),-100% (active),-91.6% (active),-43.2% (active),-88.2% (active),-100% (active),-92.2% (active),-91.4% (active)
O=C1c2c(c3c4cc(Br)ccc4[nH]c3c3ccc4ccccc4c23)C(=O)N1O,69.3%,93.4%,94.6%,68.8%,43.3%,83.6%,95.1%,87.5%
COc1cccc2c(=O)c3c(sc12)c(NCCN(C)C)nc1ccccc13,61.3%,61.3%,-87.1% (active),-69.5% (active),0.0828% (active),11%,12.2%,-76.7% (active)
O=C1CC2c3cc(-c4cc5ccccc5o4)ccc3CCN2C(=O)N1c1ccccc1 (centres undefined),57.4%,92.2%,89.3%,111%,88.6%,75.3%,110%,101%
CCCCCCCCCCCCCCn1c2ccccc2c2c3c(c4c5cc(OC)ccc5oc4c21)C(=O)NC3=O,104%,101%,103%,104%,102%,105%,107%,102%

Compound,growth (T-47D breast),growth (BT-549 breast),growth (MDA-MB-435 melanoma),growth (SW-620 colon),growth (MCF7 breast),growth (HCT-116 colon),growth (HCC-2998 colon),growth (KM12 colon)
COc1cc(/C=C/C(=O)C2=C(/C=C/c3ccc(O)c(OC)c3)NC(=O)NC2c2ccc(O)c(OC)c2)ccc1O (centres undefined),86.7%,93.4%,93.4%,94.2%,82.1%,73.3%,119%,101%
COc1cc(C(=O)/C=C/c2c(-c3cccs3)nc3sccn23)cc(OC)c1OC,-1.93% (active),5.79% (active),2.16% (active),8.66% (active),11%,-14.3% (active),-11.9% (active),-27.2% (active)
O=c1c2cc(F)ccc2oc2c(NCCNCCO)nc3ccccc3c12,84.8%,79.8%,48.5%,21.4%,31.4%,17.2%,56.5%,31.8%
Cc1nn(-c2ccccc2)c2nc3nc4c(c(N)c3c(-c3ccc(Cl)cc3)c12)CCCC4,108%,113%,97%,79.5%,97.8%,80.2%,113%,105%
COC1(OC)C2(Cl)C=C(c3ccccc3)C1(Cl)C(Cl)=C2Cl (centres undefined),95.6%,88.2%,95.7%,115%,99.2%,79.3%,99.8%,109%
COC(=O)[C@H]1CCCN1C(=O)[C@H]1CCCN1C(=O)[C@@H](Cc1c[nH]c2ccccc12)NC(=S)Nc1cc(C(F)(F)F)cc(C(F)(F)F)c1,50.2%,91.9%,31.6%,64.2%,26.1%,39.5%,31.8%,37.2%
CON=C1C[C@]2(C[C@@H]3C[C@@H](C/C=C(\C)C[C@@H](C)/C=C/C=C4\CO[C@@H]5[C@H](O)C(C)=C[C@@H](C(=O)O3)[C@]45O)O2)O[C@H](/C(C)=C/C(C)C)[C@H]1C,29.7%,89.2%,43.7%,34.5%,42%,17.8%,48.7%,33.4%
CCOc1ccc(-c2cnnn2-c2nonc2-n2cccc2)cc1,49%,41.1%,-31.2% (active),21.7%,21.9%,6.67% (active),0.666% (active),8.62% (active)
CCCCCCCCCCCCCCNc1nc(CO)ncc1-c1ccc(C(F)(F)F)cc1,95.6%,110%,102%,103%,96.2%,94.1%,99.4%,99.4%
Cn1c(=O)c(S(=O)(=O)c2ccccc2)cc2ccc3c(cnn3-c3ccc(Cl)cc3)c21,50.5%,66.1%,80.8%,90.5%,99.8%,63.5%,93.4%,89.3%
c1ccc2c(c1)oc1cc3c(cc12)nnc1cccn13,85.4%,97.9%,105%,108%,82.3%,100%,110%,99.8%
Clc1ccc(C2=NN(c3ccccc3)[C@H](c3cn(-c4ccccc4)nc3-c3ccccc3)C2)cc1,112%,112%,99.8%,107%,97.5%,90%,103%,104%
O=C1/C(=C/c2ccc(Cl)cc2)CN(Cc2cn(CCCNc3ccnc4cc(Cl)ccc34)nn2)C/C1=C\c1ccc(Cl)cc1,-10.8% (active),-87.6% (active),-86.7% (active),-75.6% (active),-97.9% (active),-64.4% (active),-88% (active),-75.1% (active)
O=c1[nH]c(=S)[nH]c(=O)n1Cc1cccc2ccccc12,99.5%,107%,99.7%,103%,80.9%,102%,86.5%,105%
CNc1ccc(Br)cc1-c1n[nH]c(=O)[nH]c1=O,109%,99.9%,98.8%,92.9%,90.2%,98.2%,107%,111%
COc1cc(C(F)(F)F)ccc1-c1cc(-c2ccc(F)cc2)n[nH]1,62.7%,106%,96%,98.3%,50.4%,82.2%,108%,88.1%
CCCN1CCN(c2ccc3nc(-c4ccc5nc(-c6ccc(C(F)(F)F)cc6)[nH]c5c4)[nH]c3c2)CC1,48%,73.5%,-89% (active),-82.6% (active),-77% (active),-83.3% (active),-89.8% (active),-86.4% (active)
ONc1nc(NO)c2[nH]cnc2n1,53.5%,77.4%,75.7%,55%,90.2%,46.8%,121%,110%
Cc1cccc2c(=O)c3c(sc12)c(NCCNCCO)nc1ccccc13,44.8%,78.4%,7.39% (active),-67% (active),-69% (active),-70.6% (active),-24.9% (active),5.93% (active)
CCCC1=NNC(=O)C1,101%,99.2%,98.5%,99.8%,96.3%,98.5%,119%,117%
O=c1oc2ccccc2cc1-c1csc(N=Nc2c(O)[nH]c3ccc(Cl)cc23)n1,98.8%,99%,98.9%,103%,93.5%,107%,104%,108%
Fc1ccccc1Nc1ccc2nnc(-c3ccncc3)n2n1,85.3%,101%,106%,106%,94.7%,99.5%,107%,112%
COc1ccc(CSc2nc3cc(OC)c(OC)cc3c(=O)n2-c2ccc(Cl)cc2)cc1,95.4%,100%,98%,99.2%,101%,98.4%,108%,102%
CN1CCc2cccc3c2C1Cc1ccc(O)c(O)c1-3 (centres undefined),89.3%,81.6%,98.6%,34.8%,81.6%,77%,86.5%,96.4%
Clc1ccc(Nc2nc(Nc3ccccc3)nc(Nc3ccc(-c4cc(-c5ccc(Cl)cc5)on4)cc3)n2)cc1,71.7%,59.1%,11.1%,38.7%,50%,27.4%,56.4%,56.9%
CC1=C(C/C=C(\C)CCC[C@H](C)CCC[C@H](C)CCCC(C)C)C(=O)c2ccccc2C1=O,110%,96.7%,108%,104%,108%,98.8%,108%,105%
